The subject of the first experiment is T1, MEK5.
T1 construct: gene MAP2K5
Conditions: concentration: 1 μM, replicates: in singlicate; n = 1.
In the case of `O=C(Nc1n[nH]c2cc(-c3cccc(F)c3)ccc12)C1CC1` [SB-735464], the “%Inh” value is given as 31%.
On the same count and under the same terms, under `Cc1nnc(-c2ccc(C)c(-c3ccc(C(=O)Nc4ccc(NS(C)(=O)=O)cc4)cc3)c2)o1` [GW702865] stands 18%.
Still for that read-out and setting: under `CNc1ncnc2[nH]ncc12` [SKF-18355] stands 55%; under `Cc1cccc(-c2nc(-c3ccc(S(C)(=O)=O)cc3)sc2-c2ccncc2)c1`, 12%.
Still for that read-out and setting: under `Nc1nc(-c2ccc3c(N)n[nH]c3c2)cc(N2CCCC2)n1` [GSK2227430] stands 7%; under `Fc1ccc(-c2ncn(CCCN3CCOCC3)c2-c2cccnc2)cc1` [SB-211743], 15%.
As to `[2H]C([2H])(c1cccc(C(F)(F)F)c1C)n1ccn2c(=O)nc(N3CCOCC3)cc12` [GSK2336394], the “%Inh” value is reported as 1%.
Still for that read-out and setting: under `c1ccc(-c2cc(-c3c[nH]nc3-c3ccccn3)ccn2)cc1` [GW576604] stands 41%; under `CCc1nc(-c2cccc(C)c2)c(-c2ccnc(NCc3ccccc3)c2)s1`, 1%; under `Cn1ccc2ncnc(Oc3ccc(NC(=O)Nc4ccncc4)c(Cl)c3)c21`, 4%.
Still for that read-out and setting: under `COCCNC(=O)c1ccc(-c2cc(C(=O)NC3CC3)cc(F)c2C)cc1` [GW868318] stands 53%; under `O=C1NC(=O)C(N2CCc3ccccc32)=C1c1cccc(Cl)c1` [SB-408010], 0%.
`CN(C1=C(c2ccccc2)C(=O)NC1=O)c1ccccc1` [SB-334860]: the “%Inh” value turned out to be 34%.
On the same count and under the same terms, under `NCC(NC(=O)c1cc(-c2cn[nH]c2)c(-c2ccnc3[nH]ccc23)s1)c1ccccc1.O=C(O)C(F)(F)F.O=C(O)C(F)(F)F` (stereo not shown) [GSK1325775] stands 80%.
Same read-out and setting: under `COc1ccc(Nc2nccc(N3CCC(NC(=O)Nc4cccc(C(C)=O)c4)C3)n2)cc1` (stereo not shown) [GSK1379731] stands 36%.
In the case of `Cn1cc(-c2ccc3c(c2)CCN3C(=O)Cc2ccccc2Cl)c2c(N)ncnc21` [GSK2608885], the “%Inh” value is 99.7%.
On the same count and under the same terms, under `O=c1cc(N2CCOCC2)nc2n(Cc3cccc(F)c3)ccn12` [GSK2297430] stands 31%; under `CN(C(=O)c1ccc(-c2cc(-c3c[nH]nc3-c3ccccn3)ccn2)cc1)C1CCOCC1` [GW810083], 5%.
The same measure, in the same setting: under `CC(=O)Nc1ccc(COc2ccc(Nc3ccnc4cc(-c5ccccn5)ccc34)cc2)cc1.Cl` [GW440148] stands 99.5%; under `NS(=O)(=O)c1cccc(-c2ccc3nccc(-c4cccc(S(N)(=O)=O)c4)c3c2)c1` [GW867253], 41%; under `N#Cc1c(N2CCOCC2)sc(-c2ccn[nH]2)c1-c1ccc(Cl)cc1`, 29%.

Another experiment relates to T2, MEK6.
T2 construct: gene MAP2K6
The settings on record: concentration: 1 μM, replicates: in singlicate; n = 1.
Take `O=C(Nc1cccc(-c2nn3ncccc3c2-c2ccnc(Nc3cccc(C(F)(F)F)c3)n2)c1)c1c(F)cccc1F` [GSK299495]: the “%Inh” value was found to be 7%.
On the same count and under the same terms, under `O=C(c1ccc(-c2cc(-c3c[nH]nc3-c3ccccn3)ccn2)cc1)N1CCOCC1` [GW812171] stands 14%; under `Cc1cccc(Cn2ccn3c(=O)cc(N4CCOCC4)nc23)c1` [GSK2297542], 5%.
The same measure, in the same setting: under `NS(=O)(=O)c1cccc(-c2ccc3ncc(N4CCOCC4)nc3c2)c1` [GSK1535721] stands 4%; under `CCc1ccnc(/C=C/c2n[nH]c3cc(Sc4ccccc4C(=O)NC)ccc23)c1`, 9%; under `O=c1cc(N2CCOCC2)nc2n(Cc3cccc(C(F)(F)F)c3)ccn12` [GSK2297543], 0%.
Still for that read-out and setting: under `COC(=O)Nc1nc2cc(Oc3ccc(NC(=O)Nc4cc(F)ccc4F)cc3)ccc2[nH]1.Cl` [GW701424] stands 0%; under `NS(=O)(=O)CCc1cccc(Nc2nccc(-c3c(-c4cccc(NC(=O)c5c(F)cccc5F)c4)nn4ccccc34)n2)c1` [GSK336735], 47%.
Consider `O=C(NCCNc1ccnc(Nc2ccc(F)cc2)n1)c1cc2ccccc2s1` [GSK1379874], for which the “%Inh” value is 0%.
As for `CC(C)(C)n1cnc2c(N)ncnc21` [SKF-97359], the “%Inh” value was determined as 0%.
Regarding `COc1cc2c(cc1OC[C@@H](O)CO)ncc1c3ccc(C#N)cc3[nH]c21`, the “%Inh” value is 0%.
Same read-out and setting: under `O=C(NCCNc1ccnc(Nc2ccc(F)cc2)n1)Nc1ccccc1F` [GSK1379880] stands 0%; under `Fc1ccc(-c2ncn(CCCN3CCOCC3)c2-c2ccccn2)cc1` [SB-211742], 0%; under `O=C(Nc1n[nH]c2cc(-c3cccc(F)c3)ccc12)C1CC1` [SB-735464], 0%.
On to `Cc1nnc(-c2ccc(C)c(-c3ccc(C(=O)Nc4ccc(NS(C)(=O)=O)cc4)cc3)c2)o1` [GW702865], for which the “%Inh” value was determined as 0%.
Still for that read-out and setting: under `CNc1ncnc2[nH]ncc12` [SKF-18355] stands 10%; under `Cc1cccc(-c2nc(-c3ccc(S(C)(=O)=O)cc3)sc2-c2ccncc2)c1`, 14%; under `Nc1nc(-c2ccc3c(N)n[nH]c3c2)cc(N2CCCC2)n1` [GSK2227430], 8%.
On the same count and under the same terms, under `Fc1ccc(-c2ncn(CCCN3CCOCC3)c2-c2cccnc2)cc1` [SB-211743] stands 0%; under `[2H]C([2H])(c1cccc(C(F)(F)F)c1C)n1ccn2c(=O)nc(N3CCOCC3)cc12` [GSK2336394], 0%.
Same read-out and setting: under `c1ccc(-c2cc(-c3c[nH]nc3-c3ccccn3)ccn2)cc1` [GW576604] stands 0%.
As for `CCc1nc(-c2cccc(C)c2)c(-c2ccnc(NCc3ccccc3)c2)s1`, the “%Inh” value amounted to 6%.
Same read-out and setting: under `Cn1ccc2ncnc(Oc3ccc(NC(=O)Nc4ccncc4)c(Cl)c3)c21` stands 0%.
Same read-out and setting: under `COCCNC(=O)c1ccc(-c2cc(C(=O)NC3CC3)cc(F)c2C)cc1` [GW868318] stands 0%; under `O=C1NC(=O)C(N2CCc3ccccc32)=C1c1cccc(Cl)c1` [SB-408010], 0%.
Same read-out and setting: under `CN(C1=C(c2ccccc2)C(=O)NC1=O)c1ccccc1` [SB-334860] stands 0%.
`NCC(NC(=O)c1cc(-c2cn[nH]c2)c(-c2ccnc3[nH]ccc23)s1)c1ccccc1.O=C(O)C(F)(F)F.O=C(O)C(F)(F)F` (stereo not shown) [GSK1325775]: the “%Inh” value worked out at 24%.
Still for that read-out and setting: under `COc1ccc(Nc2nccc(N3CCC(NC(=O)Nc4cccc(C(C)=O)c4)C3)n2)cc1` (stereo not shown) [GSK1379731] stands 0%; under `Cn1cc(-c2ccc3c(c2)CCN3C(=O)Cc2ccccc2Cl)c2c(N)ncnc21` [GSK2608885], 47%; under `O=c1cc(N2CCOCC2)nc2n(Cc3cccc(F)c3)ccn12` [GSK2297430], 0%.
Still for that read-out and setting: under `CN(C(=O)c1ccc(-c2cc(-c3c[nH]nc3-c3ccccn3)ccn2)cc1)C1CCOCC1` [GW810083] stands 0%; under `CC(=O)Nc1ccc(COc2ccc(Nc3ccnc4cc(-c5ccccn5)ccc34)cc2)cc1.Cl` [GW440148], 18%.
On the same count and under the same terms, under `NS(=O)(=O)c1cccc(-c2ccc3nccc(-c4cccc(S(N)(=O)=O)c4)c3c2)c1` [GW867253] stands 7%; under `N#Cc1c(N2CCOCC2)sc(-c2ccn[nH]2)c1-c1ccc(Cl)cc1`, 0%.
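Further: KINOMEscan kinase panel screen.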
